High-throughput results: PubChem, Buhrlage Lab, Dana-Farber Cancer Institute and Novartis Institutes for BioMedical Research (Cambridge, Mass)
Compounds with a hit are over-represented: about 11% of the library has one in this group of screens.
USP28 block = inhibitors of human USP28 deubiquitinase. 47,000 tested, 3% active. purified USP28, Ub-rhodamine cleavage fluorescence, 30 min. Q96RU2. AID 1645857. inhibition, % at 25 µM
USP17 inh = inhibitors of human USP17 deubiquitinase | 47,000 tested, 6.5% active | purified USP17, Ub-rhodamine cleavage fluorescence, 3 h | A8MUK1 | inhibition, % at 50 µM
USP30 block = blocks human USP30 ubiquitin-rhodamine cleavage | Q70CQ3 | purified USP30, Ub-rhodamine cleavage fluorescence | inhibition, % at 25 µM | 47,000 tested, 5.3% active | AID 1645860
Target sequence (Q70CQ3 whole entry, looked up): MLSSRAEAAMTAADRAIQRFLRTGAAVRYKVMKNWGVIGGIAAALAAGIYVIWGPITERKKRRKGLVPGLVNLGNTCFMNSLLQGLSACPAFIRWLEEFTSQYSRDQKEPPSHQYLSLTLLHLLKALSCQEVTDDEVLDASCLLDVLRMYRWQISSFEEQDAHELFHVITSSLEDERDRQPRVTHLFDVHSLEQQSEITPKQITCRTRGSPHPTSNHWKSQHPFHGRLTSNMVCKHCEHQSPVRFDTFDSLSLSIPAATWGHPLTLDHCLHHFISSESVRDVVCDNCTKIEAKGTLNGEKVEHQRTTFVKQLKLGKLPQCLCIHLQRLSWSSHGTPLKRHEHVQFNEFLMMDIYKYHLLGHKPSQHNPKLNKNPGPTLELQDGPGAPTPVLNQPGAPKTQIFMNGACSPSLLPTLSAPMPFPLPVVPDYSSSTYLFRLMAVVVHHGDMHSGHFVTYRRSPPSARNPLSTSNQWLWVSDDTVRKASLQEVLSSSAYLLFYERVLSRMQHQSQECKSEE
Numbers without * were called inactive; i = inactive; x = no result given. No stated cut-off is given here; in the data, active means inhibition above about 30%; inactive means the rest.

SMILES | USP28 block | USP17 inh | USP30 block
O=C(CCCCn1c(=O)c2ccccc2n(CC(=O)NCCC2=CCCCC2)c1=O)NCc1ccc2c(c1)OCO2 | x | 33* | x
O=C(Nc1cccc(F)c1)C1CCN(S(=O)(=O)c2ccc(F)cc2)CC1 | 0 | -4 | 0
Cc1cc(N2C(=O)c3oc4ccc(F)cc4c(=O)c3C2c2cccc(OCc3ccccc3Cl)c2)no1 (configuration not stated) | -2 | -4 | 6
Cc1nc2nc(NCc3ccc(Cl)cc3)[nH]n2c(=O)c1CCC(=O)N1CCC(C)CC1 | -3 | 8 | 5
Cc1cc(OCC(=O)Nc2ccccc2C)nc(N2CCCCCC2)n1 | 21 | 28 | 36*
CN1CCN(C2(CNC(=O)COc3ccccc3[N+](=O)[O-])CCCCC2)CC1 | -8 | -24 | -15
CCN1C[C@@]23CN(C(=O)c4ccncc4)C[C@@H](C[C@@H]2S1(=O)=O)O3 | -4 | -7 | -14
CCCCCCCCCCCCCCCCCC(=O)N[C@@H]1C[C@@H](O)[C@@H](O)NC(=O)[C@@H]2[C@@H](O)[C@@H](C)CN2C(=O)[C@H]([C@@H](C)O)NC(=O)[C@H]([C@H](O)[C@@H](O)c2ccc(O)cc2)NC(=O)[C@@H]2C[C@@H](O)CN2C(=O)[C@H]([C@@H](C)O)NC1=O | 38* | 20 | 49*
COCCn1c(SCC(=O)NC2CCCC2)nnc1-c1c[nH]c2ccccc12 | -8 | -3 | 1
CCOC(=O)c1sc2nc(CN3CCN(c4ccccn4)CC3)[nH]c(=O)c2c1C | -18 | 13 | -81
Cc1cc(-c2cnc(N3CCSCC3)nc2-c2ccoc2)on1 | 41* | 7 | -3
CC(=O)c1cc2c(cc1NC(=O)Cn1cnc3c1c(=O)n(C)c(=O)n3C)OCO2 | 0 | 0 | -3
COc1ccc(CC(=O)N2CCC(c3nc(C)ncc3-c3cc(C)no3)CC2)cc1 | -9 | -7 | 0
O=C1[C@H]2Cc3c([nH]c4ccccc34)C(c3cccc4ccccc34)N2C(=O)CN1C1CCCC1 (some centres not stated) | -30 | -22 | -61
O=C(COc1ccc2ccccc2c1)NCc1nnnn1-c1ccc(F)c(F)c1 | 2 | 48* | 9
COc1cccc(-c2cc(CC(=O)Nc3ccc(C(N)=O)cc3)no2)c1 | 18 | -3 | -33
Cc1ccc(S(=O)(=O)c2cnc(SCC(=O)Nc3ccc(Cl)cc3)nc2N)cc1C | 48* | 80* | 39*
Cc1ccc(Cl)cc1NC(=O)c1cc(-c2ccccn2)n[nH]1 | -8 | 73* | -2
COc1ccc(C(=O)Nc2ccc3nc(C)c(C)nc3c2)cc1 | 21 | -5 | -10
CC(C)CCN1C(=O)C2C(C(=O)Nc3ccc(Oc4ccccc4)cc3)C3C=CC2(O3)C1C(=O)NC1CCCCC1 (configuration not stated) | 18 | x | 63*
COc1ccc(-c2nc(-c3nnn(Cc4ccc(F)cc4)c3C)no2)c(OC)c1 | 40* | 34* | 66*
Cc1nc2c(c3c1[nH]c1ccccc13)C(=O)CC(C)(C)C2 | -65 | -57 | -128
CC(NC(=O)[C@H](C)NC(=O)C1CCN(C(=O)[C@H](Cc2ccccc2)NC(=O)OC(C)(C)C)CC1)c1ccccc1 (some centres not stated) | 6 | -3 | 6
O=C(Nc1ccc(N2CCN(Cc3ccc(F)cc3)C2=O)nc1)C1CCC1 | 38* | 60* | 63*
O=C(Nc1ccc2cn[nH]c2c1)c1cc(-c2ccco2)on1 | -38 | -2 | -215
SMILES | USP28 block | USP17 inh | USP30 block
COc1ccc(CCNC(=O)c2cc3ccccc3s2)cc1OC | 86* | -18 | -26
CCc1ccc(NC(=O)CSC2=NC3(CCCC3)Nc3ccccc32)cc1 | -14 | 4 | -52
N#Cc1ccc(NC(=O)Nc2cccn(Cc3ccc(F)cc3)c2=O)cc1 | 84* | 93* | 26
CN(Cc1ccccc1)C(=O)c1nnn(-c2ccccc2)n1 | 1 | -2 | 6
Cc1ccc2cc(CN(Cc3ccc4c(c3)OCO4)C(=O)Nc3ccc(F)cc3)c(=O)[nH]c2c1 | -5 | 0 | -3
O=C(NCc1ccc(Cl)cc1)C1CCN(c2cncnc2N2CCCC2)CC1 | 2 | -31 | -49
COc1ccc(-c2c3c4n(c(-c5ccccc5)cn4c2C(=O)NC2CCCCC2)CCCC3)cc1 | -7 | -17 | -96
COc1cccc(-c2c[nH]c(=O)cn2)c1 | 0 | 7 | -5
Cn1nc(-c2ccccc2)c2cc(C(=O)N3CCOCC3)sc21 | 3 | 0 | 12
O=C(c1cnn(-c2ccccc2)n1)N1CCN(C(=O)C2COc3ccccc3O2)CC1 (configuration not stated) | 10 | 17 | 9
O=C(Cc1ccc(-c2ccccc2)cc1)Nc1ccccc1F | -64 | -39 | -255
COc1cccc(CNC(=O)CCc2ccc3nc(NC(=O)C(C)C)sc3c2)c1 | -5 | -7 | 0
O=C(COc1ccccc1-c1nnc(-c2ccccc2)o1)NCc1ccc2c(c1)OCO2 | 7 | 29 | 10
